Inconclusive results are not listed. The source made the active and inactive calls. Unless noted, the call rests on the fitted dose curve; in most records, active means well fitted curve in the direction sought with a large enough effect in the repeat runs; inconclusive means weak or mixed curves; inactive means no such curve, though single readings can be large; an effect the other way counts as inactive or inconclusive.
How the values were obtained:
[1] = qHTS assay to identify small molecule antagonists of the estrogen related receptor (ERR) signaling pathway from Tox21 library - cell viability counter screen (AID 1224834); further: nearly all actives have a fitted effect of over 30% in size
In short: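 CellTiter-Fluor fluorescence, read after 30 min at 37 C, measures viability of ERR cells. Cells plated at 2,000/well and incubated 6 h before pin-tool compound addition, then exposed 17.5 hours at 37 C.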

[2] = biological target: Luciferin 4-monooxygenase (Photinus pyralis) (UniProt P08659); assay: qHTS assay to identify small molecule inhibitors of firefly luciferase (AID 1224835); further: nearly all actives have a fitted effect of over 25% in size
In short: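 Biochemical qHTS: compounds run as interplate titrations against purified firefly enzyme, with D-luciferin and ATP each at its KM concentration. Light output recorded by CCD imaging.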

[3] = qHTS assay to identify small molecule agonists of the constitutive androstane receptor (CAR) signaling pathway - cell viability counter screen (AID 1224836); further: nearly all actives have a fitted effect of over 45% in size
In short: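 HepG2 cells stably carrying hCAR and a CYP2B6-2.2kb reporter; 15-concentration compounds plus PK11195 (final 0.75 uM), 23 hr at 37 C/5% CO2. Viability read by CellTiter-Fluor fluorescence.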

[4] = qHTS assay to identify small molecule antagonists of the constitutive androstane receptor (CAR) signaling pathway - cell viability counter screen (AID 1224837); further: nearly all actives have a fitted effect of over 45% in size
In short: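 Cytotoxicity counter-screen: CellTiter-Fluor fluorescence after 23 h compound exposure (15-point qHTS) in double-stable HepG2-CYP2B6-hCAR cells, with 50 nM CITCO added.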

[5] = biological target: Nuclear receptor subfamily 1 group I member 3 (Homo sapiens) (UniProt Q14994); assay: qHTS assay to identify small molecule agonists of the constitutive androstane receptor (CAR) signaling pathway (AID 1224839);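 further: HepG2 cells stably carrying human CAR and a CYP2B6 luciferase reporter; nearly all actives have a fitted effect of over 15% in size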
In short: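 HepG2 cells stably co-transfected with hCAR and a CYP2B6-2.2kb luciferase reporter; compounds at 15 concentrations with 0.75 uM PK11195 present. After 24 hr at 37 C, luciferase read by ONE-Glo luminescence.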

[6] = qHTS assay to identify small molecule antagonists of the estrogen related receptor signaling pathway with the pleiotropic PPARgamma coactivator (PGC) from Tox21 10K library - cell viability counter screen (AID 1224840; active means well fitted cell-killing curve with a large enough effect in the repeat runs, not every such curve was filed as active; further: nearly all actives have a fitted effect of over 40% in size)
In short: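 Counter-screen for cytotoxicity: after 17.5 h compound exposure at 37 C, CellTiter-Fluor reagent added to PGC/ERR cells for 30 min and fluorescence read. Cells were seeded at 2,000 per well 6 h before dosing.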

[7] = qHTS assay to identify small molecule agonists of the hypoxia (HIF-1) signaling pathway - cell viability counter screen (AID 1224844; calls by dose curve; further: nearly all actives have a fitted effect of over 50% in size)
In short: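 Cytotoxicity measured by CellTiter-Glo ATP luminescence in the wells also read for beta-lactamase signal. Cells were HRE-bla ME-180 (2,000/well, 0.5% dialyzed FBS), exposed to compounds for 17 h at 37C.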

[8] = qHTS assay to identify small molecule agonists of H2AX (AID 1224845; active means well fitted activation curve with a large enough effect in the signal ratio in the repeat runs, not every such curve was filed as active; the % refers to the signal ratio)
In short: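 Wild-type CHO-K1 cells, plated overnight, exposed 3hr at 37C to 15 concentrations (0.76% DMSO final). Lysed, then HTRF anti-pH2AX (S139) cryptate and anti-H2AX-d2 antibodies, 24 hr room temperature; 665/620 nm emission read.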

[9] = qHTS assay to identify small molecule agonists of the hypoxia (HIF-1) signaling pathway (AID 1224846; active means well fitted activation curve with a large enough effect in the signal ratio in the repeat runs, not every such curve was filed as active; the % refers to the signal ratio)
In short: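 Compounds added to ME-180 cells carrying hypoxia-response-element beta-lactamase reporter (0.5% dialyzed FBS, 5 h preplating), 17 h at 37C; agonist activity detected by CCF4-AM B/G FRET read-out.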

[10] = qHTS assay to identify small molecule agonists of H2AX - cell viability counter screen (AID 1224847; calls by dose curve; further: top concentration of the series differs between compounds; nearly all actives have a fitted effect of over 30% in size)
In short: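 CHO-K1 cells plated overnight at 37C, then exposed 3 h at 37C to compounds at 15 concentrations (0.76% DMSO final). Viability by CellTiter-Glo luminescence after 30 min at room temperature.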

[11] = qHTS RealTime-Glo MT Cell Viability Assay in HepG2 cells - 24 hour (AID 1224867); further: nearly all actives have a fitted effect of over 50% in size
In short: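 HepG2 cells were seeded at 600 cells/well together with NanoLuc luciferase and a cell-permeant prosubstrate, preincubated 5 h at 37 C/5% CO2, then pin-dosed with compounds in DMSO. Nonlytic luminescence from viable cells was read at each time point.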

[12] = qHTS RealTime-Glo MT Cell Viability Assay in HEK293 cells - 32 hour (AID 1224868); further: top concentration of the series differs between compounds; nearly all actives have a fitted effect of over 50% in size
In short: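 HEK293 cells were seeded at 600 cells/well together with NanoLuc luciferase and cell-permeant prosubstrate, preincubated 5 h at 37 C/5% CO2, then given compound in DMSO by pintool. Luminescence from viable-cell prosubstrate reduction was read repeatedly over 40 h.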

[13] = A CellTox Green Cytotoxicity Assay to monitor cytotoxicity in HEK293 cells - 0 hour (AID 1224869); further: nearly all actives have a fitted effect of over 50% in size
In short: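 Fluorescence from a DNA-binding dye excluded by viable cells was measured repeatedly in the same HEK293 wells (600 cells/well) during continuous compound exposure at 37 C. Each assay gives one read point: 0, 8, 16, 24, 32 or 40 h.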

[14] = qHTS RealTime-Glo MT Cell Viability Assay in HepG2 cells - 40 hour (AID 1224870); further: nearly all actives have a fitted effect of over 50% in size
In short: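 HepG2 cells (600/well) mixed with RealTime-Glo MT reagent, settled 5 h at 37 C/5% CO2 before compound addition. Nonlytic NanoLuc luminescence from viable-cell prosubstrate reduction read repeatedly during 40 h treatment at 37 C.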

[15] = qHTS assay to identify small molecule antagonists of the estrogen related receptor signaling pathway with the pleiotropic PPARgamma coactivator (PGC) from Tox21 10K library (AID 1224841; call rule not given here)
In short: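 Luminescence (One-Glo, 30 min at room temperature) after 18 h compound treatment at 37 C of PGC/ERR reporter cells plated at 2,000 cells/well and settled 6 h beforehand.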

[16] = qHTS assay to identify small molecule agonists of the estrogen related receptor signaling pathway with the pleiotropic PPARgamma coactivator (PGC) from Tox21 10K library (AID 1224842); further: nearly all actives have a fitted effect of over 15% in size
In short: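 PGC/ERR reporter cell line, 2,000 cells per well, incubated 6 h at 37 C before 23 nL compound in DMSO was added. After 18 h at 37 C, One-Glo luminescence read following 30 min at room temperature.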

[17] = qHTS assay to identify small molecule antagonists of the estrogen related receptor (ERR) signaling pathway from Tox21 library (AID 1224848); further: nearly all actives have a fitted effect of over 50% in size
In short: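 Compounds dissolved in DMSO are pin-transferred onto ERR reporter cells (2,000 per well) that have settled for 6 h at 37 C. Plates then incubate 18 h at 37 C before ONE-Glo luciferase reagent and a luminescence read 30 min later.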

[18] = qHTS assay to identify small molecule agonists of the estrogen related receptor (ERR) signaling pathway from Tox21 library (AID 1224849; calls by dose curve; further: nearly all actives have a fitted effect of over 15% in size); conditions: ERR reporter cell line, ONE-Glo luciferase, 18 h; at 92.4 µM (top of the series) unless noted
In short: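 Luminescent agonist read-out (One-Glo, 30-minute room-temperature incubation) following 18-hour compound treatment at 37 C of the ERR cell line, which had been plated 6 hours before dosing.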

[19] = biological target: Thyrotropin receptor (Homo sapiens) (UniProt P16473); assay: qHTS assay to identify small molecule agonists of the thyroid stimulating hormone receptor (TSHR) signaling pathway (AID 1224843; calls by dose curve; further: nearly all actives have a fitted effect of over 45% in size)
In short: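 HEK293/TSHR, 800 cells/well; cpd 30 min RT; add cAMP-d2 + anti-cAMP-cryptate, 1 h RT; fluorescence read on plate reader. 15-pt titration, n=3.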
On the % scale 0 is the no-effect control and ±100 the full control effect.

Chain of Luciferin 4-monooxygenase (Photinus pyralis) (P08659 whole entry, looked up): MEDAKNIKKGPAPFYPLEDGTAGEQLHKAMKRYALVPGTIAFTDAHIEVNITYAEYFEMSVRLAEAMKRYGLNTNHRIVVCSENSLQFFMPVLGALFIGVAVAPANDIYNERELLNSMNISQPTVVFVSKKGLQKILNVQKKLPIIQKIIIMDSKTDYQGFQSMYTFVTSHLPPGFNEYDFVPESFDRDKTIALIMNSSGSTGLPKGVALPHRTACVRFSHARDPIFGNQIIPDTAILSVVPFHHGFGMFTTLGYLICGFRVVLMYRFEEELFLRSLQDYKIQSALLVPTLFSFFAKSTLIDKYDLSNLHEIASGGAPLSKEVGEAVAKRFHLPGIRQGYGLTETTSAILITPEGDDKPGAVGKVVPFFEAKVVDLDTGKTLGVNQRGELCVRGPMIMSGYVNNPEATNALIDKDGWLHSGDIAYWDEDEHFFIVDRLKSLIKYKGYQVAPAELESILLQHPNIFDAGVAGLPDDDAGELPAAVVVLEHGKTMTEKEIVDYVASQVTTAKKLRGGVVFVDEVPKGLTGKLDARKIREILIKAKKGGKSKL
Chain of Nuclear receptor subfamily 1 group I member 3 (Homo sapiens) (Q14994 whole entry, looked up): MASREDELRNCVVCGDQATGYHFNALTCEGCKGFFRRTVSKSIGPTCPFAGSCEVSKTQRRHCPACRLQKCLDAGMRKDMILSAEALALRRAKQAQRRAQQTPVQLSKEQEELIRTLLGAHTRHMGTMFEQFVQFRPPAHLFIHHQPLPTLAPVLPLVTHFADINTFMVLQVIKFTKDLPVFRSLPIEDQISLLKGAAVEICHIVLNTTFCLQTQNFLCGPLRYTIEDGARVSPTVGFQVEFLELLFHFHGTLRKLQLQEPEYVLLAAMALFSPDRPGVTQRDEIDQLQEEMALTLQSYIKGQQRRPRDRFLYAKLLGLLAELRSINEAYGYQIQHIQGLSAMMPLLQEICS
Chain of Thyrotropin receptor (Homo sapiens) (P16473 whole entry, looked up): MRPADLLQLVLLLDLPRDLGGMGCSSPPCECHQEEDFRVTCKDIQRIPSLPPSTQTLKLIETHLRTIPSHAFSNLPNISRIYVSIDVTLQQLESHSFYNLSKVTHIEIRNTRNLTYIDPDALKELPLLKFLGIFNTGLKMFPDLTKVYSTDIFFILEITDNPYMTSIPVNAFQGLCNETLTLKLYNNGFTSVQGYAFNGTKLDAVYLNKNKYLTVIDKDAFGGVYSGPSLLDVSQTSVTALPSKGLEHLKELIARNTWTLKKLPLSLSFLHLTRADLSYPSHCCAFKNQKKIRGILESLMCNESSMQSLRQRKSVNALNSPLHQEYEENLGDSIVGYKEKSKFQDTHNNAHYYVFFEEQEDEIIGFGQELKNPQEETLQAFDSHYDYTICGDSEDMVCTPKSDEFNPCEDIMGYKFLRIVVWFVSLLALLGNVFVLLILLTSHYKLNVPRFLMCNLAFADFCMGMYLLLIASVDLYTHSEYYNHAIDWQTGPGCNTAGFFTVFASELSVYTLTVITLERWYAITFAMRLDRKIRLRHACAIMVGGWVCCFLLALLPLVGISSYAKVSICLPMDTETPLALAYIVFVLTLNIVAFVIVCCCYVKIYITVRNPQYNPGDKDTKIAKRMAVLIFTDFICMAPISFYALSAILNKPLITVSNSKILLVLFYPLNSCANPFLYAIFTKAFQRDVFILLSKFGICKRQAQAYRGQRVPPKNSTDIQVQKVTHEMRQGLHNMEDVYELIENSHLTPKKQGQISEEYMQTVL

c1cncc([C@@H]2CCCCN2)c1
inactive: Potency [1] | Potency [2] | Potency [3] | Potency [4] | Potency [5] | Potency [6] | Potency [7] | outcome [8] | outcome [9] | Potency [10] | Potency [11] | Potency [12] | outcome [13] | Potency [14]

CCN(CC)C1CCCCC1
inactive: Potency [1] | Potency [2] | Potency [3] | Potency [4] | Potency [5] | Potency [15] | Potency [16] | Potency [7] | outcome [8] | outcome [9] | Potency [10] | Potency [17] | activity change, positive = activation [18] 0.2% | Potency [11] | Potency [12] | outcome [13] | Potency [14]

CCCC[N+](=O)[O-]
inactive: Potency [1] | Potency [2] | Potency [3] | Potency [4] | Potency [5] | Potency [6] | Potency [15] | Potency [16] | Potency [19] | Potency [7] | outcome [8] | outcome [9] | Potency [10] | Potency [17] | activity change, positive = activation [18] -0.684% | Potency [11] | Potency [12] | outcome [13] | Potency [14]

CCOC(=O)CCl
inactive: Potency [1] | Potency [2] | Potency [3] | Potency [4] | Potency [5] | Potency [6] | Potency [19] | Potency [7] | outcome [8] | outcome [9] | Potency [10] | Potency [11] | Potency [12] | outcome [13] | Potency [14]

O=C(O)c1c(Cl)ccc2cc(Cl)cnc12
inactive: Potency [1] | Potency [2] | Potency [3] | Potency [4] | Potency [5] | Potency [6] | Potency [19] | Potency [7] | outcome [8] | outcome [9] | Potency [10] | Potency [11] | Potency [12] | outcome [13] | Potency [14]

C#CC(C)(C)O
inactive: Potency [1] | Potency [2] | Potency [3] | Potency [4] | Potency [5] | Potency [15] | Potency [16] | Potency [7] | outcome [8] | outcome [9] | Potency [10] | Potency [17] | activity change, positive = activation [18] -2.81% | Potency [11] | Potency [12] | outcome [13] | Potency [14]

Cc1ccc2c(c1)C1CN(C)CCC1N2 (stereo not given)
inactive: viability change, negative = cytotoxic [1] 8.02% [at 19 µM] | activity change, negative = inhibition [2] -0.519% [at 23.6 µM] | viability change, negative = cytotoxic [3] 3.2% [at 19 µM] | activity change, negative = cytotoxicity [4] 1.97% [at 19 µM] | activation [5] 2.22% [at 19 µM] | viability change, negative = cytotoxic [6] 2.92% [at 19 µM] | activity, negative = inhibition [15] -1.31% [at 19 µM] | activation [16] -0.364% [at 19 µM] | activation [19] 15.7% [at 19 µM] | activity change, negative = cytotoxicity [7] -1.4% [at 15.8 µM] | activation [9] 0.38% [at 15.8 µM] | activity change, negative = cytotoxicity [10] -2.09% [at 31.6 µM] | activity, negative = inhibition [17] 10.8% [at 19 µM] | activity change, positive = activation [18] 6.1% [at 19 µM] | activity change, negative = cytotoxicity [11] -2.75% [at 15.8 µM] | activity change, negative = cytotoxic [12] 0.479% [at 15.8 µM] | cytotoxicity [13] -0.0492% [at 15.8 µM] | activity change, negative = cytotoxic [14] 2.24% [at 15.8 µM]
